# Compounds with a hit are over-represented: about 13% of the library has one in this group of screens.
# Lamin A splicing: qHTS Assay for Modulators of Lamin A Splicing; 200,000 tested, 0.01% active; Potency, µM (top dose mostly 46.1 µM), for inactives: at the top dose ratio change, negative = inhibition, actives largely listed as inhibitors; HeLa LMNA splicing GFP/RFP minigene ratio, 48 h; active = well fitted inhibition curve with a large enough effect in the signal ratio, with a control signal flat, not every such curve was filed as active; inconclusive = small, poorly fitted or top-dose-only effect, or effect the other way, or a change in a side signal; the % refers to the signal ratio; also: potency is read from the fitted curve at half-maximal effect; % is scaled to controls: 0 for no effect and ±100 for the full control effect
#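 Read-out is the ratio of GFP to DsRed2 object intensity, acquired by 488 nm laser-scanning cytometry on HeLa lamin A-EGFP minigene reporter cells. Compound incubation 48 hrs at 37 °C in Opti-MEM with 2% FBS; DMSO 0.5% final.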
# ALDH1A1 inh: qHTS Assay for Inhibitors of Aldehyde Dehydrogenase 1 (ALDH1A1) | 220,000 tested, 7.3% active | AID 1030, 2008 | Aldehyde dehydrogenase 1A1 (Homo sapiens), P00352 | Purified ALDH1A1, NADH fluorescence, propionaldehyde substrate | Potency, µM (doses to about 75.3 µM), without a hit: top-dose activity, negative = inhibition, hits mostly inhibitors; active = well fitted inhibition curve with a large enough effect, not every such curve was filed as active; inconclusive = small, poorly fitted or top-dose-only effect, or another doubt; inactive = no such curve, though single readings can be large or run the other way;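 also: potency is read from the fitted curve at half-maximal effect; plate controls were no enzyme wells and a reference inhibitor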
# Target sequence (P00352 whole entry, looked up): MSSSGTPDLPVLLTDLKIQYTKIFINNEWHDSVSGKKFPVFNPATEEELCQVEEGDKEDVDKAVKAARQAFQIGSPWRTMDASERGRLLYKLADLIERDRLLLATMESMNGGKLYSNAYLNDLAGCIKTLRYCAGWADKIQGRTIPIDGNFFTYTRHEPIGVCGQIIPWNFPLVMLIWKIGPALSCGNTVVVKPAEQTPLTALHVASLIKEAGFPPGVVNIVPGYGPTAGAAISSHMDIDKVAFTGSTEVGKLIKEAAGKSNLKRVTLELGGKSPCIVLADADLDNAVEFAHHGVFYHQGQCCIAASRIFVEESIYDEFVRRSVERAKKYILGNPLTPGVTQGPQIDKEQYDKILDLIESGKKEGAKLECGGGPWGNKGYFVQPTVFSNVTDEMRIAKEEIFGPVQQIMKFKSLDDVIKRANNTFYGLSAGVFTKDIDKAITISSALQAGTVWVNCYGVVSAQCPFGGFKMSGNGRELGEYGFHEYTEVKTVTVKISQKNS
# KDM4E inh: qHTS Assay for Inhibitors of Human Jumonji Domain Containing 2E (JMJD2E). Potency, µM (highest dose often 57.1 µM), without a hit: at the highest dose activity change, negative = inhibition, usual class: inhibitors. Lysine-specific demethylase 4E (Homo sapiens), B2RXH2. JMJD2E catalytic domain, FDH-coupled NADH fluorescence (FDH is formaldehyde dehydrogenase). 230,000 tested, 1.6% active; active = well fitted inhibition curve with a large enough effect, not every such curve was filed as active; inconclusive = small, poorly fitted or top-dose-only effect, or another doubt; inactive = no such curve, though single readings can be large or run the other way;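 also: potency is read from the fitted curve at half-maximal effect; 0% = wells with enzyme and -100% = buffer wells without enzyme; nearly all actives have a fitted effect of over 50% in size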
# Target sequence (B2RXH2 1-337 limits assumed): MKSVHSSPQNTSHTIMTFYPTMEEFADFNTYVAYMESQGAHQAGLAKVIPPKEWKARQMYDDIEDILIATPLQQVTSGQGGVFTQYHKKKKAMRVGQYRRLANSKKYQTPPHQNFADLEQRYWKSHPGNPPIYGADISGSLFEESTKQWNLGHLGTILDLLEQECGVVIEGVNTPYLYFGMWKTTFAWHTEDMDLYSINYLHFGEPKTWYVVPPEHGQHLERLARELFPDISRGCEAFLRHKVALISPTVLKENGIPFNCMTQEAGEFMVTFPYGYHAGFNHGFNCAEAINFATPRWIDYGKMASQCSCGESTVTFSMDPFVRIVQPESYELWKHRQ
# miR-21 act: qHTS Assay for Modulators of miRNAs and/orActivators of miR-21; HeLa miR-21 FLuc reporter, luciferase, 48 h; Potency, µM (doses to about 38.3 µM), for the others: top-dose activity change, positive = activation, usual class: activators; 340,000 tested, under 10 active; AID 2288, 2010;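 also: % of control where 0% means no effect; miR-21 action dims this reporter so a rising signal means less miR-21 action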
#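 Compounds were titrated across several concentrations (up to approximately 40 uM) and incubated 48 hours with HeLa miR-21-FLuc reporter cells (miR-21 target sequence downstream of FLuc, endogenous miR-21). Readout was firefly luciferase luminescence after lytic detection reagent.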
# G9a inh: qHTS Assay for Inhibitors of Histone Lysine Methyltransferase G9a; Histone-lysine N-methyltransferase EHMT2 (Homo sapiens), Q96KQ7; AID 504332, 2011; 350,000 tested, 8.8% active; Potency, µM (highest dose often 102 µM), for inactives: at the highest dose activity, negative = inhibition, actives largely listed as inhibitors; G9a H3K9 monomethylation, AlphaScreen, 2 h; also: potency is read from the fitted curve at half-maximal effect; % is scaled to controls: 0 for no effect and ±100 for the full control effect; nearly all actives have a fitted effect of over 75% in size
#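 Step 1: enzyme (final 20 nM) with compound, 15 min RT. Step 2: substrate peptide 500 nM and SAM 20 uM, 2 h RT. Step 3: anti-H3K9me1 antibody and AlphaScreen beads, 10 min, then plate read.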
# Sfp inh: qHTS Assay for Inhibitors of Bacillus subtilis Sfp phosphopantetheinyl transferase (PPTase); 310,000 tested, 3.5% active; Potency, µM, inactives show largest response in the series, negative = inhibition, hits mostly inhibitors; Biochemical Sfp PPTase activity, qHTS; 4'-phosphopantetheinyl transferase ffp (Bacillus subtilis), Q9F4F7;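 also: the enzyme is Sfp with the accession as filed and its product quenches rhodamine fluorescence; potency is read from the fitted curve at half-maximal effect; 0% = enzyme reaction without inhibitor and -100% = no enzyme wells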
#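 Fluorescence-quenching assay with 15 nM Sfp, 5 uM rhodamine-CoA and 12.5 uM BHQ-2-labelled ybbR peptide in pH 7.6 Hepes/MgCl2 buffer. Enzyme was pre-incubated with compound for 15 min at room temperature. Rate was taken from the 30-min fluorescence change (525/598 nm).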
# Numbers without * were called inactive; ? = inconclusive; . = not tested or not shown; ! = a repeat was not active; [ ] = another dose, or the depositor's remark. Unless noted, calls follow the shape of the dose curve; as a rule, active = well fitted curve in the direction sought with a large enough effect; inconclusive = small, poorly fitted or top-dose-only effect, or another doubt; inactive = no such curve, though single readings can be large; an effect the other way counts as inactive or inconclusive.
SMILES,Lamin A splicing,ALDH1A1 inh,KDM4E inh,miR-21 act,G9a inh,Sfp inh
Cc1ccc2cc(CCNC(=O)c3ccco3)c(=O)[nH]c2c1,-7.2%,?,?,-72.4%,?,3.2%
O=C(c1ccccc1)c1c[nH]c(C(=O)NNc2ccccc2)c1,?,22.4µM*,0.0%,12.9%,10µM*,17.2%
Oc1ccc2ccccc2c1CNc1ccc(Br)cc1,.,.,.,-0.4%,5.01µM*,-14.8%
CCCCn1c(N)c(N(CCOC)C(=O)c2ccc(-n3c(C)ccc3C)cc2)c(=O)[nH]c1=O,.,.,.,.,44.7µM*,.
CC(C)Cc1nc(NCCN2CCOCC2)c(C#N)c2c1COC(C)(C)C2,-1.2%,-1.2%,?,-6.7%,?,19.4%
C=Cc1ccc(C(=O)N2CCCC(Nc3ccc4c(c3)OCCO4)C2)cc1 (stereo not drawn),.,.,.,-7.0%,39.8µM*,3.1%
Cc1ccc(S(=O)(=O)N2CCCC2)cc1C(=O)NCCN1CCOCC1,.,.,.,-22.0%,79.4µM*,9.3%
CC[C@H](C)[C@@H]1NC(=O)c2cc([N+](=O)[O-])cc(F)c2OCC[C@@H](C(N)=O)NC(=O)[C@H](CCCCN)NC1=O,3.3%,3.4%,-0.2%,-12.1%,?,7.9%
O=C1C=C(Nc2ccccc2O)c2ccccc2C1=O,?,-9.7%,?,21.4%,44.7µM*,?
C=CCN1C(=O)C(CC(=O)Nc2ccc(OCCC)cc2)N(CCCN2CCN(Cc3ccccc3)CC2)C1=S (stereo not drawn),.,?,-8.2%,?,?,1.7%
CCc1ccc(OCC(O)CN2CCC(CN3C(=O)c4cccc5cccc(c45)C3=O)CC2)cc1 (stereo not drawn),-1.9%,?,-2.8%,1.3%,13.1%[59 µM],50.1µM*
COc1cccc(NC(=S)N(CCCN2CCOCC2)C(C)c2cc3ccccc3o2)c1 (stereo not drawn),11.9%[9.22 µM],-9.0%,3.1%,-5.1%,?,0.4%
O=C(O)C1C2C=CC(O2)C1C(=O)Nc1ccc(S(=O)(=O)N2CCc3ccccc32)cc1 (stereo not drawn),1.9%,10µM*,6.5%,-3.5%,11.2µM*,-19.0%
C=CCS(=O)(=O)c1nc2ccccc2s1,?,0.794µM*,-3.9%,?,-43.5%,-3.0%
CC(C)(C)OC=O,.,5.8%,.,.,.,.
Cc1ccc(OCC(=O)c2ccc(Cl)s2)c([N+](=O)[O-])n1,-20.1%[46 µM],2.24µM*,?,-0.1%,50.1µM*,20µM*
Cc1ccc(C(=O)OCC(=O)Nc2sccc2C(N)=O)cc1NC(=O)c1ccco1,-3.1%,-8.4%,?,17.8%,0.891µM*,-5.9%
O=C(CSc1nc(=O)[nH]c2c1CCC2)Nc1cc(C(F)(F)F)ccc1Cl,?,.,.,-2.4%,-4.9%[59 µM],.
Cc1cc(O)c(CN(C)C)c2c1C(=O)/C(=C/c1ccco1)O2,.,.,.,5.5%,6.31µM*,-27.4%
Cc1cccn2c(Nc3ccccc3)c(-c3ccccn3)nc12,?,-0.4%,-5.3%,25.9%,39.8µM*,15.1%
COc1ccc(-c2nc(CN3CCC(C(=O)NCCCOC(C)C)CC3)c(C)o2)cc1OC,.,.,.,-0.3%,8.91µM*,.
O=C(COC(=O)Cc1ccsc1)Nc1cccc(F)c1,.,.,.,.,11.7%[12.7 µM],.
Cc1nn(C)cc1S(=O)(=O)Nc1ccc(C(F)(F)F)cc1,.,.,.,-8.9%,89.3%,14.0%
CCc1ccc(NC(=O)Cn2cc(S(=O)(=O)N3CCCC3)c(S(=O)(=O)N3CCCC3)c2)cc1,21.1%[46 µM],.,.,-7.2%,-2.0%[59 µM],.
Cc1ccc(N2C(=O)/C(=C/c3cccnc3)SC2=S)cc1,?,?,-2.5%,-4.9%,9.9%[59 µM],2.0%
SMILES,Lamin A splicing,ALDH1A1 inh,KDM4E inh,miR-21 act,G9a inh,Sfp inh
Fc1cccc(/C=N/n2c(C3CCCCC3)n[nH]c2=S)c1,.,.,.,-10.2%,?,4.8%
C=CCn1c(SCC(=O)c2cccs2)nc2sc(C)cc2c1=O,-8.3%,11.2µM*,-3.1%,4.5%,8.2%[12.7 µM],5.9%
CCOCCn1ccc2c(OCC(=O)Nc3ccc(OC(F)(F)F)cc3)cccc2c1=O,-9.2%[46 µM],.,.,-5.2%,2.5%[59 µM],.
CC(NCc1ccc2c(c1)OCO2)C(=O)NC1CCCCC1 (stereo not drawn),?,35.5µM*,2.4%,-0.8%,8.9%,14.0%
NC(=O)CN(N=Nc1cccc([N+](=O)[O-])c1)c1cccc([N+](=O)[O-])c1,-21.7%[46 µM],1.78µM*,5.4%,5.6%,4.2%,-0.6%
CCc1nc(C)cn1S(=O)(=O)c1cc(Cl)c(OC)cc1Cl,22.0%,11.7%,9.3%,-0.5%,-7.3%,-0.8%
CN(C(=O)CSc1nnc(COc2ccccc2)o1)c1ccccc1,.,.,.,-1.4%,-23.5%[59 µM],.
CCOC(=O)c1ccc(NC(=O)Cn2cnc3sc(C(=O)OCC)c(C)c3c2=O)cc1,-5.3%[46 µM],.,.,-7.8%,-0.7%[59 µM],.
Cc1cccc2cc(CN(CC3CCCO3)S(=O)(=O)c3ccccc3)c3nnnn3c12 (stereo not drawn),-3.1%,?,-3.0%,-4.7%,9.9%[59 µM],-7.8%
O=S(=O)(Nc1nc2c(s1)CCCC2)c1ccc2ccccc2c1,?,-17.2%,-2.6%,-0.4%,50.1µM*,14.7%
CC1CCN(CC[C@H]2CCCN2S(=O)(=O)c2cccc(O)c2)CC1,-21.1%,6.9%,4.4%,.,25.1µM*!,-5.4%
O=C1c2c(O)ccc(O)c2C(=O)c2c(NCCNCCO)ccc(NCCNCCO)c21,?,?,22.4µM*!,.,8.44µM*,-57.8%
Cc1cc(C)c(S(=O)(=O)N2CCN(S(=O)(=O)N3CCOCC3)CC2)c(C)c1,.,.,.,1.3%,24.0%[59 µM],17.8%
COc1ccc(CNC(=O)CCS(=O)(=O)c2ccc(Br)cc2)cc1,.,.,.,0.4%,44.7µM*,5.8%
CCOC(=O)c1sc2ncn(CC(=O)Nc3ccc(OCC)cc3)c(=O)c2c1C,.,.,.,7.1%,1.7%[59 µM],.
C[N+](C)(C)CCCN(Cc1ccc2c(c1)OCO2)C(=O)NC1CCCCC1,.,.,-6.3%,-5.4%,50.1µM*,11.0%
CC[C@H](C)[C@H](NC(=O)[C@H](CCCNC(=N)N)NC(=O)[C@@H](NC(=O)[C@H](CCCNC(=N)N)NC(=O)[C@H](CCCCN)NC(=O)[C@H](CCCNC(=N)N)NC(=O)[C@@H](NC(=O)[C@H](CC(N)=O)NC(=O)[C@@H](N)CS)[C@@H](C)O)[C@@H](C)CC)C(=O)N[C@@H](CCC(N)=O)C(=O)N[C@@H](CCCNC(=N)N)C(=O)NCC(=O)N1CCC[C@H]1C(=O)NCC(=O)N[C@@H](CCCNC(=N)N)C(=O)N[C@@H](C)C(=O)N[C@@H](Cc1ccccc1)C(=O)N[C@H](C(=O)N[C@H](C(=O)N[C@H](C(=O)NCC(=O)N[C@@H](CCCCN)C(=O)O)[C@@H](C)CC)[C@@H](C)O)C(C)C,.,.,.,.,.,-22.0%
COCCCNC(=O)c1sc2nc(C)c(C(=O)Nc3ccc(C)cc3C)c(-c3ccccc3Cl)c2c1N,.,.,.,23.6%,-32.1%[59 µM],.
COc1ccc(CCNC(=O)C2CCC(C(C)(C)C)CC2)cc1OC (stereo not drawn),.,.,.,13.3%,-19.7%,7.9%
COc1ccc(C(CNC(=O)c2ccc(OCc3ccccc3)cc2)N2CCOCC2)cc1 (stereo not drawn),.,.,.,.,8.8%[12.7 µM],.
CN(C)c1ccc(CNC(=O)c2ccccc2NC(=O)c2nsc3ccccc23)cc1,1.8%[46 µM],.,.,-10.5%,-24.8%[59 µM],.
CCOC(=O)c1ccc(NC(=O)Cn2c(=O)cc(C)c3c(C)nn(-c4ccc(CC)cc4)c32)cc1,16.1%[46 µM],.,.,26.2%,15.5%[59 µM],.

# Assay outcomes: PubChem, National Center for Advancing Translational Sciences (NCATS)
